Bioassay records as filed in PubChem BioAssay.
This excerpt belongs to a sample that is enriched for hits.
NOMO-1 viab – STK33 inhibitor candidate reducing NOMO-1 cell viability | NOMO-1 AML viability, CellTiter-Glo luminescence, 72 h | inhibition, % (concentration not given with the values) | actives 7.5% (n = 37,000); in the data active = inhibition above about 80%
STK33 kin inh – inhibitors of human STK33 kinase | Q9BYT3 | ADP-Glo luminescence, MBP substrate | inhibition, % at 12.5 µM | actives 0.44% (n = 27,000); in the data active = inhibition above about 20%
Target sequence (Q9BYT3 whole entry, looked up): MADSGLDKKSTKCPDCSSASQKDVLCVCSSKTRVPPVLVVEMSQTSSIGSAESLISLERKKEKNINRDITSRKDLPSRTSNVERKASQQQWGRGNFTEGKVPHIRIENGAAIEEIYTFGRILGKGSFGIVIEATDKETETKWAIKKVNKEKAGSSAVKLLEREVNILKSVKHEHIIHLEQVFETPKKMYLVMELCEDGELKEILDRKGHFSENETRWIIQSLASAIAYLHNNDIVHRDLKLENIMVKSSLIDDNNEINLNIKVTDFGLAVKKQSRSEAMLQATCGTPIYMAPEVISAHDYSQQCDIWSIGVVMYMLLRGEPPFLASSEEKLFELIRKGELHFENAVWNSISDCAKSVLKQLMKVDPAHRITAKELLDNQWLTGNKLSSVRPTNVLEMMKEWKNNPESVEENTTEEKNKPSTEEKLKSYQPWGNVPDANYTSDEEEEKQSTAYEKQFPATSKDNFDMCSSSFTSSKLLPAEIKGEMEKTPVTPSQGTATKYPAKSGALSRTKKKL
PD-1 reverse act – reversal of PD-1 mediated T-cell inhibition | primary human CD4 T cells, PD-L1 beads, CellTiter-Glo 96 h | activation, % (concentration not given with the values) | 29,000 tested, under 10 active; call rule not given here
Hits are given with their value; – = inactive; ? = inconclusive; · = not tested or not shown.

SMILES	NOMO-1 viab	STK33 kin inh	PD-1 reverse act
CC(C)NC(=O)Nc1ccc2c(c1)CC(=O)N([C@@H](C)CO)C[C@@H](C)[C@@H](CN(C)Cc1ccc(C(=O)Nc3ccccc3N)cc1)O2	107	·	–
CC(=O)c1cccc(N(CC(=O)Nc2ccc(C)cc2)S(C)(=O)=O)c1	–	–	·
COC(=O)c1cc(OC)c(OC)cc1NC(=O)COc1ccc2ccccc2c1Br	–	–	–
c1ccc(NC2CCCCC2)nc1	–	·	–
C[C@@H]1CN([C@H](C)CO)C(=O)c2cc(NC(=O)Nc3ccc(C(F)(F)F)cc3)ccc2O[C@@H]1CN(C)CC1CC1	–	·	·
CC1CCc2c(sc3ncnc(SCC(=O)NC4CCCCC4)c23)C1 (stereo not given)	–	–	–
CCN(CC)C(=O)N1CCN(CCC#N)CC1	–	·	–
CC(NC(=O)/C=C/C(=O)O)C(=O)NC(C(=O)NC(Cc1c[nH]c2ccccc12)C(=O)O)C(C)c1c[nH]c2ccccc12 (stereo not given)	–	150	–
O=C1C2=C(NC(=S)NC2c2ccccc2)c2ccccc21 (stereo not given)	114.3	–	–
O=C(CCSc1nc2ccccc2o1)N1CCOCC1	–	–	·
C[C@@H]1CN([C@@H](C)CO)C(=O)c2cc(NC(=O)NC3CCCCC3)ccc2O[C@@H]1CN(C)Cc1ccc(C(=O)Nc2ccccc2N)cc1	107	·	–
CN1C(=O)C(c2c[nH]c3ccccc23)=C(c2c[nH]c3ccccc23)C1=O	–	–	–
CC(C)C(NS(=O)(=O)c1ccc(F)c(Cl)c1)C(=O)O (stereo not given)	–	–	–
O=C(CSc1nnc(-c2ccccc2)n1-c1ccccc1)Nc1ccc(C(F)(F)F)cc1	·	–	·
Cc1cc(C(F)(F)F)nc(SCC(=O)Nc2ccccc2C(F)(F)F)n1	–	–	–
CSc1nc2ccccc2c(=O)n1C	–	·	–
O=C1Cc2c([nH]c3ccc([N+](=O)[O-])cc23)-c2ccccc2N1	99	23	–
O=C(CSc1nnc(-c2ccc(Cl)cc2)o1)Nc1ccccc1C(F)(F)F	–	–	–
COc1ccc(/C=C/C(=O)O[C@@H]2[C@@H](O)[C@@H](O)[C@H](O[C@@H]3C=C(CO)[C@H]4[C@H](O[C@@H]5O[C@H](CO)[C@@H](O)[C@H](O)[C@H]5O)OC=C[C@H]43)O[C@H]2C)cc1	–	–	–
C[C@@H]1CN([C@@H](C)CO)C(=O)c2cccc(NC(=O)Nc3ccc4c(c3)OCO4)c2O[C@H]1CN(C)Cc1ccc(C(F)(F)F)cc1	109	·	–
COc1cc(C2CC(=O)c3c(O)cc(O)cc3O2)ccc1O (stereo not given)	–	–	–
CC1(C)C(=O)C=C[C@@]2(C)C1CC(=O)[C@@]1(C)C3=CC(=O)O[C@@H](c4ccoc4)[C@]3(C)CCC12 (stereo not given in full)	–	–	·
COc1ccc(C(=C2C(=O)Nc3ccccc32)c2ccc(OC)cc2)cc1	–	–	–
CCN(CC(=O)Nc1ccc(I)cc1)S(=O)(=O)c1ccc(C)cc1	–	–	·
C[C@@H]1CN([C@@H](C)CO)C(=O)c2cc(NC(=O)Nc3ccc(C(F)(F)F)cc3)ccc2O[C@@H]1CN(C)Cc1ccc(C(=O)O)cc1	–	–	–
SMILES	NOMO-1 viab	STK33 kin inh	PD-1 reverse act
Cc1nonc1OCCNc1ccc(C(F)(F)F)cc1[N+](=O)[O-]	–	–	–
C[C@@H]1CN([C@@H](C)CO)C(=O)c2cccc(NC(=O)C3CCCCC3)c2O[C@H]1CN(C)CC1CCCCC1	95.3	·	·
C[C@@H]1CN([C@H](C)CO)C(=O)Cc2cc(NC(=O)Nc3ccc4c(c3)OCO4)ccc2O[C@@H]1CN(C)Cc1ccc(-c2ccccc2)cc1	–	–	–
C[C@@H]1CN([C@H](C)CO)C(=O)Cc2cc(NC(=O)CCCCCC(=O)Nc3ccccc3N)ccc2O[C@H]1CN(C)Cc1ccc(C(F)(F)F)cc1	114	·	–
NNC(=O)c1cc(-c2ccccc2)n[nH]1	–	·	–
COc1ccc(Br)cc1CNCCN1CCOCC1	–	–	–
COc1cc(OC)cc(-c2nnc(SCC(=O)Nc3ccccc3)o2)c1	–	–	–
O=c1c(C=Nc2ccccc2)c(Nc2ccccc2)[nH]n1-c1ccccc1	102.1	–	–
CCc1ccccc1NC(=O)CSc1nc2sc3c(c2c(=O)n1-c1ccccc1)CCC3	–	–	–
C[C@H](CO)N1C[C@H](C)[C@H](CN(C)Cc2ccccc2)Oc2ccc(NS(=O)(=O)c3ccc(Cl)cc3)cc2CC1=O	?	–	–
C[C@H]1CN([C@@H](C)CO)C(=O)c2cccc(NC(=O)C3CCOCC3)c2O[C@@H]1CN(C)Cc1ccc(C(=O)Nc2ccccc2N)cc1	–	·	–
O=C1c2ccccc2NC(c2ccccc2)N1N=C1CCCCCC1 (stereo not given)	–	·	–
C[C@@H]1CN([C@H](C)CO)C(=O)Cc2cc(NS(=O)(=O)c3cccs3)ccc2O[C@@H]1CN(C)Cc1ccc(-c2ccccc2)cc1	–	–	–
COc1ccc(C(=O)Nc2sc3c(c2C(=O)Nc2cccc(OC)c2)CCC3)cc1	–	–	–
CN(C)CCNc1nc2c(c(=O)n(C)c(=O)n2C)n1Cc1ccccc1F	–	–	·
C[C@H]1CC[C@@H]2[C@@H](C(=O)c3c(O)c([C@]4(O)CC[C@@H](O)[C@H]5O[C@H]54)c[nH]c3=O)[C@@H](C)C=C[C@H]2C1	121	–	–
CC(C)NC(=O)Nc1ccc2c(c1)C(=O)N([C@@H](C)CO)C[C@@H](C)[C@@H](CN(C)Cc1ccncc1)O2	–	–	–
CC(=O)Nc1ccc(Br)cc1-c1nc2ccccc2[nH]c1=O	–	–	–
C[C@H](CO)N1C[C@H](C)[C@@H](CN(C)Cc2ccccc2)Oc2c(NC(=O)C3CCCCC3)cccc2C1=O	–	·	–
C[C@H](CO)N1C[C@H](C)[C@@H](CN(C)Cc2ccc3c(c2)OCO3)Oc2ccc(NC(=O)CCCCCC(=O)Nc3ccccc3N)cc2C1=O	–	·	–
C[C@H](CO)N1C[C@H](C)[C@H](CN(C)C(=O)Nc2ccc(C(F)(F)F)cc2)Oc2c(NC(=O)Nc3cccc4ccccc34)cccc2C1=O	102	·	–
C[C@@H]1CN([C@H](C)CO)C(=O)c2cc(NC(=O)Nc3ccc(C(F)(F)F)cc3)ccc2O[C@@H]1CN(C)Cc1ccc(C(F)(F)F)cc1	115	·	–
Cc1ccnc(SCC(=O)Nc2ccc(Cl)cc2Cl)n1	–	–	–
N#Cc1c(C(F)(F)F)cc(-c2ccc(Br)cc2)nc1SCCC(=O)O	–	–	–
COCCNc1ncnc2c1oc1ccccc12	–	–	·
SMILES	NOMO-1 viab	STK33 kin inh	PD-1 reverse act
CCOC(=O)c1c(-c2ccc(OC)cc2)csc1NC(=O)c1ccccc1[N+](=O)[O-]	–	–	·
Cc1cc(Cl)c(S(=O)(=O)Nc2cc(Cl)ccc2Cl)cc1OCC(N)=O	–	–	–
Cc1[nH]n2c(=O)c3c(nc2c1-c1ccccc1)CCC3	106.4	·	–
COc1ccc([Si](C)(C)[C@@H]2[C@@H](CCn3cc(CCO)nn3)O[C@]3(C(=O)N(Cc4ccc(N5CCC5=O)cc4)c4ccccc43)[C@H]2C)cc1	·	22.2	·
COc1ccc(-c2cc(C(F)(F)F)nc(SCC(=O)Nc3cc(F)ccc3C)n2)cc1OC	–	–	–
C[C@@H]1CCCCO[C@@H](CN(C)Cc2ccc(Cl)c(Cl)c2)[C@@H](C)CN([C@H](C)CO)C(=O)c2cc(NS(=O)(=O)c3ccc(F)cc3)ccc2O1	99	–	–
Cc1ccccc1S(=O)(=O)N1CCN(Cc2cccc(OCCO)c2)CC1	·	–	·
CC1CC(=O)C2=C(CCC34OC23C(=O)c2cccc(O)c2C4O)C1 (stereo not given)	99.7	–	–
Nc1ncnc2c1c1nc3ccccc3nc1n2CCc1ccccc1	–	–	–
COc1ccccc1-c1nnc(SCC(=O)Nc2ccc(Cl)cc2Cl)n1-c1ccccc1	–	–	–
